Compound activity: PubChem, National Center for Advancing Translational Sciences (NCATS)
Hits are enriched below; roughly 8.7% of the tested compounds scored in any of these assays.
BAZ2B inh: qHTS Assay for Inhibitors of BAZ2B | Bromodomain adjacent to zinc finger domain protein 2B (Homo sapiens), Q9UIF8 | AlphaScreen BAZ2B-H3K14Ac peptide displacement | Potency, µM (titrated, usually from 114 µM), hits mostly inhibitors | 4.4% of 360,000 active; also: nearly all actives have a fitted effect of over 60% in size
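AlphaScreen displacement of biotin-H3(5-23)K14Ac peptide (50 nM final) from BAZ2B (50 nM final) in PBS pH 7.4, 0.01% Tween-20; complex preformed 30 min RT, then compounds (top 110 uM) 30 min RT, beads 20 min dark.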
HP1b chromo inh: HTS for Inhibitors of HP1-beta Chromodomain Interactions with Methylated Histone Tails; Chromobox protein homolog 1 (Homo sapiens), P83916; AlphaScreen HP1-beta / biotin-H3K9me3 peptide binding; Potency, µM (top dose mostly 114 µM), most hits filed as inhibitors; 0.56% of 390,000 active; also: nearly all actives have a fitted effect of over 70% in size
Target sequence (P83916 whole entry, looked up): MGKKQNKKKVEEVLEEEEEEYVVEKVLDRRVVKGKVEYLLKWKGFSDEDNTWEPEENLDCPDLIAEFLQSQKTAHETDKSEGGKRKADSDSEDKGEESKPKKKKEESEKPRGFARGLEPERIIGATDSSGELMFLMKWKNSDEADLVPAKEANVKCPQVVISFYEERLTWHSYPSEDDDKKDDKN
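Compound inhibition of the preformed complex between 50 nM HP1-beta and 50 nM biotinylated H3K9me3 peptide was read by AlphaScreen. Buffer was PBS pH 7.4 with 0.01% Tween-20. Incubations ran 30 min at room temperature, with 10 ug/mL donor/acceptor beads.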
Sfp inh: qHTS Assay for Inhibitors of Bacillus subtilis Sfp phosphopantetheinyl transferase (PPTase). 3.5% of 310,000 active. AID 1490, 2009. 4'-phosphopantetheinyl transferase ffp (Bacillus subtilis), Q9F4F7. Biochemical Sfp PPTase activity, qHTS. Potency, µM, most hits filed as inhibitors;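 also: the enzyme is Sfp with the accession as filed and its product quenches rhodamine fluorescence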
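Fluorescence-quenching assay: 15 nM Sfp-PPTase preincubated 15 min at room temperature with compound, then 5 uM rhodamine-CoA and 12.5 uM BHQ-2-labelled YbbR peptide added. Fluorescence (ex 525/em 598 nm) read at start and after 30 min; difference gives rate.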
G9a block: qHTS Assay for Inhibitors of Histone Lysine Methyltransferase G9a; Histone-lysine N-methyltransferase EHMT2 (Homo sapiens), Q96KQ7; G9a H3K9 monomethylation, AlphaScreen, 2 h; Potency, µM (top dose mostly 102 µM), actives largely listed as inhibitors; 8.8% of 350,000 active; also: nearly all actives have a fitted effect of over 75% in size
Target sequence (Q96KQ7 913-1193 limits assumed): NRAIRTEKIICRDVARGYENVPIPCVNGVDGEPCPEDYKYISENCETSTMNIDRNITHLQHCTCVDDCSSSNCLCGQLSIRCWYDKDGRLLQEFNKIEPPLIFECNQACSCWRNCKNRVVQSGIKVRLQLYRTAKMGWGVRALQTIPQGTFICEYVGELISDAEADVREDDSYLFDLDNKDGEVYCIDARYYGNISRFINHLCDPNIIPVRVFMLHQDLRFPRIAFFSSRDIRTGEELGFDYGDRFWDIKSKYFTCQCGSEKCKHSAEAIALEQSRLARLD
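Quantitative HTS format: methyltransferase activity on a biotin-tagged H3K9 peptide is measured by AlphaScreen, using a rabbit anti-monomethyl-H3K9 antibody with streptavidin donor and anti-IgG acceptor beads. Final levels are 20 nM enzyme, 500 nM peptide, 20 uM SAM; 2 h RT.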
JMJD2A Tudor: qHTS Assay for Inhibitors of JMJD2A-Tudor Domain; AlphaScreen JMJD2A-Tudor / H3K4me3 peptide binding; Potency, µM (titrated, usually from 114 µM), hits mostly inhibitors; 4.4% of 390,000 active; AID 504339, 2011; also: nearly all actives have a fitted effect of over 50% in size
ALOX12 inh: Primary qHTS assay for inhibitors of human arachidonate 12S-lipoxygenase (ALOX12): Round 2. Potency, µM (titrated, usually from 108 µM), actives largely listed as inhibitors. Polyunsaturated fatty acid lipoxygenase ALOX12 (Homo sapiens), P18054. 1.1% of 580,000 active. AID 1671190, 2021. purified 12hLO, xylenol orange hydroperoxide absorbance
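Hydroperoxide product was detected by ferrous iron/xylenol orange as the 573 to 405 nm absorbance ratio. Arachidonic acid at 40 uM (final) was turned over for 30 min at room temperature by 150 nM human 12hLO, pH 7.0 Hepes buffer, after 15 min compound preincubation.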
Numbers stand for hits; 0 = inactive; ? = inconclusive; - = no result shown; ! = not confirmed by another sample; [ ] = another dose, or the depositor's remark. Calls follow the shape of the dose curve; as a rule, active = well fitted curve in the direction sought with a large enough effect; inconclusive = small, poorly fitted or top-dose-only effect, or another doubt; inactive = no such curve, though single readings can be large; an effect the other way counts as inactive or inconclusive.

SMILES | BAZ2B inh | HP1b chromo inh | Sfp inh | G9a block | JMJD2A Tudor | ALOX12 inh
COCC(C)OC(=O)c1c(N)n(Cc2ccco2)c2nc3ccccc3nc12 (stereo not given) | 0 | 0 | 32µM | 0 | 0 | 0
O=C1NC(=O)N(c2ccccc2)C(=O)/C1=C\c1ccc2c3c(cccc13)CC2 | ? | - | 39.8µM | 7.08µM | - | -
CN(c1ccccc1N(C)S(=O)(=O)c1ccccc1)S(=O)(=O)c1ccccc1 | - | 0 | - | - | 0 | 0
CC12CC[C@H]3[C@@H](CCC4(O)CC(O)CCC34/C=N/O)C1(O)CCC2C1=CC(=O)OC1 (stereo not given in full) | - | - | - | - | - | 0
CC(C)C1(C)N=C(c2ncccc2C(=O)O)NC1=O (stereo not given) | 28.2µM | 0 | 0 | 31.6µM | 22.4µM | ?
COC(=O)Cn1cc(/C=C2\C(=O)NC(=O)N(c3ccc(OC)cc3)C2=O)c2ccccc21 | 0 | 0 | 0 | 0[0.501 µM] | 0 | 0
O=c1[nH]c(=O)n(Cc2ccc(F)cc2)c(O)c1C=Nc1ccc(Cl)cc1 | 0 | 0 | 0 | 0 | 0 | 0
Nc1c(C(=O)Nc2cccc(Br)c2)sc2nc3c(cc12)N1CCC3CC1 | 0 | 0 | - | 12.6µM | ? | ?
Nc1c(C(=O)Nc2ccc(Cl)cc2)sc2nc3c(cc12)N1CCC3CC1 | 0 | 0 | - | 0 | 0 | 0
CNC(=O)C1CCN(C(=O)c2cn(Cc3ccccc3)c3ccccc23)CC1 | - | - | - | - | - | 0
COc1ccc(NS(=O)(=O)c2ccc(OCC(=O)N3CCN(C)CC3)cc2)cc1Cl | 0 | 0 | 0 | 79µM | 0 | 0
c1ccc2c[n+](CCCCCCCCCC[n+]3ccc4ccccc4c3)ccc2c1 | - | - | - | - | - | 0
CCOc1ccccc1-n1c(O)c(C=Nc2ccc(N(CC)CC)cc2)c(=O)[nH]c1=O | ? | 0 | 0 | 50µM | ? | 0
O=c1[nH]c(O)c(C=Nc2ccccc2Sc2ccccc2)c(=O)[nH]1 | 0 | 0 | 0 | ? | 0 | 0
CCOC(=O)c1cccc([P+](=O)O)c1 | 0 | 0 | 0 | 0 | 28.2µM | 0
COc1ccc(Cn2c(O)c(/C=N/NC(=O)c3ccccc3O)c(=O)[nH]c2=O)cc1 | 50.1µM | 0 | ? | 0 | 70.8µM | ?
Cn1cc(C(=O)Nc2ccncc2)c2ccccc21 | - | - | - | - | - | 0
COC(=O)[C@@]1(Cc2ccc(F)cc2)[C@H]2c3cc(C(=O)N(C)C)[nH]c3C[C@H]2CN1C(=O)c1ccccc1 | 50.1µM | 0 | 0 | ? | 0 | 0
CCCCC12CN3CC(C)(CN(C1)C3c1ccccn1)C2=O (stereo not given) | 8.91µM | 0 | - | 0.631µM | 25.1µM | 0
Cc1c(CC(=O)N2CCN(C(c3ccccc3)c3ccccc3)CC2)c(=O)oc2cc(O)ccc12 | - | - | - | - | - | 0
S=c1[nH]c2cc(Br)cnc2[nH]1 | 0 | ? | 22.4µM | 3.16µM | 20µM | 39.8µM
Cc1ccccc1C(=O)Nc1sc2c(c1C(=O)O)CCC(C(C)(C)C)C2 (stereo not given) | ? | 0 | - | 10µM | 0 | 0
COc1ccc(CCNCc2ccccc2C)cc1 | - | - | - | - | - | 0
C=CCN1C(=O)NC(=O)/C(=C\c2ccc(-c3ccccc3[N+](=O)[O-])o2)C1=O | 79.4µM | 0 | 25.1µM | 22.4µM | ? | 35.5µM
O=C(c1cn(Cc2ccccc2)c2ccccc12)N1CCC1 | - | - | - | - | - | 0
SMILES | BAZ2B inh | HP1b chromo inh | Sfp inh | G9a block | JMJD2A Tudor | ALOX12 inh
Cc1cc(C)cc(-n2c(C)cc(/C=C3\C(=O)NC(=O)N(C)C3=O)c2C)c1 | 0 | 0 | 0 | 0 | 0 | 0
COc1ccccc1N1C(=O)NC(=O)/C(=C/c2ccc([N+](=O)[O-])s2)C1=O | 35µM | ? | 22µM | 8.9µM | 56µM | ?
CCn1nc(-c2cccs2)nc2c(=O)n(C)c(=O)nc1-2 | 0 | 0 | 0 | 17.8µM | 0 | -
Fc1ccccc1CNCCc1ccc2c(c1)OCO2 | 0 | 0 | 0 | 39.8µM | 70.8µM | ?
CC1=C[C@@H]2c3cccc4[nH]cc(c34)C[C@H]2N(C)C1 | 0 | 0 | 0 | 44.7µM | 0 | 0
C=CCN1CCc2cccc3c2[C@H]1Cc1ccc(O)c(O)c1-3 | ? | 35µM | 45µM | 0.53µM | 16µM | 7.9µM
c1cncc(CNCCc2ccc3c(c2)OCO3)c1 | 0 | 0 | 0 | - | 0 | ?
COc1ccc(C(=O)OC2CC[C@@]3(C)C4CCC5[C@]6(O)C[C@H](O)[C@@]7(O)C(CN8CC(C)CCC8[C@@]7(C)O)[C@]6(O)C[C@@]53O[C@]24O)cc1OC (stereo not given in full) | - | - | - | - | - | 0
COc1ccc2c(c1)CC1(CN2C)C(=O)NC(=O)N(CCc2ccccc2)C1=O (stereo not given) | ? | 0 | 0 | 11.2µM | 0 | 39.8µM
O=C1NC(=S)NC(=O)C1=Cc1ccc2c(c1)CCN2CCCCl | 25.1µM | ? | 15.8µM | 10µM | 7.94µM | -
O=c1[nH]c(O)c(C=Nc2ccccc2[N+](=O)[O-])c(=O)[nH]1 | 0 | - | 0 | 71µM | - | -
CCC(=O)Oc1ccc2c(c1)CCC1C2CC[C@]2(C)C(OC(=O)CC)CCC12 (stereo not given in full) | - | - | 0 | ? | - | -
CCOc1ccc(CC2C(=O)NC(=O)N(c3ccc(CC)cc3)C2=O)cc1 (stereo not given) | 0 | 0 | 56µM | ? | 0 | 0
COc1ccc(C(=O)N2[C@H]3CC[C@@H]2c2cnc(C)nc2C3)cc1OC | - | - | - | - | - | 0
Cc1cccc(N2CCN(CCc3ccccc3)CC2)c1C | ? | 0 | 0 | 0[12.7 µM] | 0 | ?
Cn1c(O)c(C=NCCN2CCOCC2)c(=O)n(C)c1=S | ? | 0 | 0 | 31.6µM | 0 | 0
CCOc1cc(C=C2C(=O)NC(=S)NC2=O)ccc1O | - | ? | - | - | 31.6µM | 0
COc1ccc(Cn2c(O)c(C=NCCN3CCOCC3)c(=O)[nH]c2=O)cc1 | 0 | 0 | 0 | 39.8µM | 0 | 0
Cc1cc(C=C2C(=O)N(C)C(=S)N(C)C2=O)c(C)n1-c1ccncc1 | 0 | ? | 39.8µM | 50.1µM | 44.7µM | 0
CCCc1cc2c(n1Cc1ccco1)C(C)C1CN(C(=O)c3ccccc3)C(C)(C(=O)OC)C21 (stereo not given) | - | - | 32µM | - | - | -
CC(N)C(O)c1ccc(O)c(O)c1 (stereo not given) | - | - | 0 | ? | - | -
